Assay results published in PubChem BioAssay AID504773 (Broad Institute, 2011).
Measured potencies and affinities stand elsewhere. Activity calls are given as the source filed them.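 The calls were made as follows: active = polarization signal falls with dose and the fitted half-maximal concentration is at or below ten times the sample's top valid dose; inconclusive = flat curve at 30 to 70% inhibition, or poor fit; inactive = signal rises, flat within 30%, or potency beyond limit.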

target: Golgi-associated PDZ and coiled-coil motif-containing protein (Homo sapiens) (UniProt Q9HD26); assay: CAL PDZ peptide-binding inhibitors, dose response, biochemical, fluorescence polarization, Cerulean-tagged CAL PDZ, cherry-picks (AID 504773); conditions: 1 h; series mostly up to 50 µM

outcome, inactive:
COc1ccc(CCn2c(=S)[nH]c3ccc(N4CCOCC4)cc3c2=O)cc1OC
O=C(O)c1cccc(Nc2ccc([N+](=O)[O-])cn2)c1
O=[N+]([O-])c1ccc(N/N=C/c2cccnc2)cc1
C(=N\N1CCOCC1)/c1nc(-c2ccccc2)n2ccccc12
CCOc1ccccc1CN1CCC(n2nccc2NC(=O)C2CCCC2)CC1
O=C(NNC(=S)NC(=O)c1ccc(Br)cc1)c1ccc([N+](=O)[O-])cc1
O=C(Nc1ccc([N+](=O)[O-])cc1)Nc1cnccn1
O=C(N/N=C/c1ccc(OCc2ccccc2)cc1)c1ccc(O)cc1
O=C(COC(=O)c1ccccc1C(=O)N1CCN(c2ccccc2)CC1)NCc1ccccc1
O=C(NCC(=O)N1CCC(N2CCCCC2)CC1)C1CCCCC1
CCC(C)(C)NC(=O)CSc1nc(Cc2ccccc2)nc2ccccc12
CCn1c(=O)c(C(C)=O)c(O)c2ccccc21
CCOC(=O)c1nc(NCCc2ccccc2)sc1C
O=C(c1cccs1)N1CCN(C(=O)N2CCOCC2)CC1
COn1c(SCc2ccccc2)nc2ccccc2c1=O
O=C(Cc1ccccc1)NN=C1CCCC1
COc1cc(NC(=O)c2cccs2)ccc1NC(=O)c1ccccc1Cl
